SKBR3 24h inh: SK-BR-3 proliferation inhibitors. SK-BR-3 viability, CellTiter-Glo ATP luminescence, 24 h; hits give low values. viability, % at 10 µM. hit rate 0.47% among 41,000;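 active means viability at or below the median of all test compounds minus 3 SD, in both replicates if run twice, cut at about 45% in these data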;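 further: 100% = median untreated cell wells and 0% = median positive control drug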
Cdc25B inh: human M-phase inducer phosphatase 2 inhibition; AID 368; hit rate 0.1% among 65,000; P30305; recombinant Cdc25B, OMFP fluorescence Ex485/Em525; inhibition, %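 (compounds tested at 10 µM final in the well)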; in the data active means inhibition above about 50%
Target sequence (P30305 whole entry, looked up): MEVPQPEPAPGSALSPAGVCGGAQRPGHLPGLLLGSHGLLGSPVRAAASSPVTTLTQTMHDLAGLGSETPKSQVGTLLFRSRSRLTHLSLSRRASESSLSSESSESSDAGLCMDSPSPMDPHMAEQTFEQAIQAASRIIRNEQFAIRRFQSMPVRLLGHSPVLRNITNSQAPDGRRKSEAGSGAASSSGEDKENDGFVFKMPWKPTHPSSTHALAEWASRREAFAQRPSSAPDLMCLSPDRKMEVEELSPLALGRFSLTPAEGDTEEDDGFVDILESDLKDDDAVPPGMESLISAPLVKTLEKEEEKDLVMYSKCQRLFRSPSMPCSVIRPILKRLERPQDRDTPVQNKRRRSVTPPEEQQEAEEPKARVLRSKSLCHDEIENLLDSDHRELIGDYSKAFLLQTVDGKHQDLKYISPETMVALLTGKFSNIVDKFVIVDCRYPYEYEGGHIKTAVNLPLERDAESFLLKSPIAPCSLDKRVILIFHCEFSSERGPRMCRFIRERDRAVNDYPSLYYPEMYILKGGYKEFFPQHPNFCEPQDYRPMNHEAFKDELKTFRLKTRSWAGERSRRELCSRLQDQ
MKP-1 inh: blocks human MKP-1 phosphatase activity; P28562; recombinant MKP-1, OMFP hydrolysis fluorescence; inhibition, %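 (compounds tested at a single concentration somewhere between 10 and 100 µM)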; hit rate 0.15% among 65,000;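 active means inhibition above about 50%, limit read from the data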;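 further: 0% = DMSO max control wells and 100% = wells with enzyme stopped by NaOH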
Htt clearance: mutant huntingtin protein clearance; HeLa Exon1htt(103Q)mCFP, aggregate imaging; zero = plate's median compound well; inhibition, % at 1.5 µM; hit rate 0.42% among 47,000;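 active means inhibition of aggregate fluorescence above about 70%, also judged a hit by eye on the cell image, limit read from the data, passing the limit was not always enough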;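 further: cells exposed to compound for three days before fixation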
Jurkat tox 60K: cytotoxicity toward Jurkat cells; AID 463; Jurkat E6.1 viability, ATP luminescence, 48 h; hit rate 1.2% among 56,000; inhibition, % at 4 µM;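 active means inhibition above the mean inhibition of all tested compounds plus 3 SD, cut at about 28% in these data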
Redox H2O2 0p5DTT: counter-screen for Cdc25B probes: redox cycling H2O2 in 0.5 mM DTT; cell-free redox cycling H2O2 generation; shares compounds with Cdc25B inh; EC50, µM; AID 682; hit rate 50% among 30; in the data active means EC50 below about 30 µM
Redox 1 DTT: generates H2O2 by redox cycling in 1 mM DTT. shares compounds with Cdc25B inh. cell-free redox cycling H2O2 generation. EC50, µM. 30 tested, under 10 active. AID 683; in the data active means EC50 below about 50 µM
Redox H2O2: redox cycling H2O2 generation, MKP probe counter-screen; EC50, µM; 60 tested, under 10 active; DTT, phenol red/HRP; shares compounds with MKP-1 inh; call rule not given here
* = called active by the depositor; i = inactive; . = not tested or not shown. Compounds with a hit are over-represented: about 1.6% of the library has one in this group of screens.

SMILES	SKBR3 24h inh	Cdc25B inh	MKP-1 inh	Htt clearance	Jurkat tox 60K	Redox H2O2	others
Cc1cccc(N2CCN(C(=O)Cc3c(C(=O)O)[nH]c4ccc(Cl)cc34)CC2)c1C	89	2	53*	66	6	>50
Cc1ccc2c(c1)C1C=CCC1C(C(=O)O)N2 (stereo not drawn)	72	51*	20	.	3	.	Redox H2O2 0p5DTT=>50;Redox 1 DTT=>50
COc1ccc2noc3c2c1C(=O)c1ccccc1-3	.	97*	79*	.	24	>50	Redox H2O2 0p5DTT=27*;Redox 1 DTT=>50
O=C(NC1CC1)c1nc2c(nnn2Cc2ccccc2Cl)c(=O)[nH]1	.	.	.	-34	.	.
O=C(c1ccc(Cl)c(S(=O)(=O)N2CCOCC2)c1)N1CCN(Cc2ccccc2)CC1	.	.	.	31	.	.
COc1cc(C2C(C#N)=C(N)Oc3cc(C)n(Cc4ccccn4)c(=O)c32)cc2c1OCO2 (stereo not drawn)	90	28	1	.	.	.
C/C=C/COC(=O)c1[nH]c2c(c1C)C(=O)CC(c1ccc(N(C)C)cc1)C2 (stereo not drawn)	.	4	-1	.	0	.
CCCCN(C)Cc1c(C)[nH]c2ccc(C)cc2c1=O	.	.	.	-33	.	.
CCOc1cc(/C=C(/C#N)c2ccc(F)cc2)ccc1OCc1ccc(C(=O)O)o1	91	-4	54*	.	6	>50
CCOc1ccc(N(CC(=O)Nc2ccc3c(c2)OCCO3)S(=O)(=O)c2c(C)noc2C)cc1	.	-2	8	.	-3	.
Nc1cccc2cnccc12	106	81*	6	35	11	.	Redox H2O2 0p5DTT=>50;Redox 1 DTT=>50
O=C1c2ccccc2-c2onc3ccc(NCCCn4ccnc4)c1c23	82	6	25	.	-4	>50
O=C(CN1CCCC1=O)NC1(C(F)(F)F)NC(=O)N(Cc2ccccc2)C1=O (stereo not drawn)	95	2	1	-6	6	.
COc1cc(C2Nn3c(nnc3-c3ccccc3OC)S2)ccc1O (stereo not drawn)	.	.	.	-5	.	.
N#Cc1c(NC(=O)c2ccc(Br)o2)n(-c2ccccc2)c2nc3ccccc3nc12	76	8	23	.	-6	>50
COC(=O)C(NC(=O)c1ccc(C)cc1)(Nc1cccc(C)n1)C(F)(F)F (stereo not drawn)	.	.	.	39	.	.
CC12CC(NC(=O)N1c1ccc(C(=O)N3CCN(c4ccc(F)cc4)CC3)cc1)c1ccccc1O2 (stereo not drawn)	91	8	53*	-19	-6	.
COC(=O)c1ccccc1NC(=O)CN1C(=O)C2CCCN2c2ncc(Cl)cc21 (stereo not drawn)	.	5	50*	48	1	>50
[O-]/[N+](=C/c1ccc(F)cc1)c1ccccc1	149	48	82*	.	-6	>50
COC(=O)C(NC(=O)c1ccco1)(Nc1ccc(Br)cn1)C(F)(F)F (stereo not drawn)	94	-21	-26	1	.	.
Cc1nc(NCC2CCCO2)[nH]c(=O)c1CCC(C)C (stereo not drawn)	103	-13	17	.	-6	.
CCCn1c(SCC(=O)Nc2ccc3c(c2)OCCO3)nnc1-c1ccco1	83	-4	-2	.	-4	.
COc1cccc2c1NC(C(=O)O)C1CC=CC21 (stereo not drawn)	.	51*	42	.	-3	.	Redox H2O2 0p5DTT=>50;Redox 1 DTT=>50
Cc1c(N=c2c(=O)c3ccccc3c2=O)c(=O)n(-c2ccccc2)n1C	86	98*	88*	.	4	>50	Redox H2O2 0p5DTT=13*;Redox 1 DTT=41*
N#Cc1nc(-c2ccco2)oc1NCCCn1ccnc1	90	-8	-13	-38	-5	.
SMILES	SKBR3 24h inh	Cdc25B inh	MKP-1 inh	Htt clearance	Jurkat tox 60K	Redox H2O2	others
O=C1C(C2=C(O)c3ccccc3C2=O)=Nc2ccccc21	.	23	91*	.	-5	>50
CCCS(=O)(=O)N1CCN(C(=O)COc2ccc(OC)cc2)CC1	.	.	.	33	.	.
CCOC(=O)c1c(C)c(C(=O)Nc2ccc(N(C)C)cc2)c(C)n1CC	.	-10	11	12	59*	.
COc1ccc(F)cc1S(=O)(=O)N1CC(C)CC(C)C1 (stereo not drawn)	.	.	.	-20	.	.
O=S(Cc1ccccc1)CC(O)(c1ccccc1)c1ccccc1 (stereo not drawn)	.	.	.	25	.	.
Cc1nn(Cc2ccccc2)c(C)c1NC(=O)CSc1nnc(-c2cc(Cl)ccc2O)n1C	86	-10	-6	25	17	.
COc1ccc(-c2cc3nc(C4CCN(C(=O)OC(C)(C)C)CC4)c(C(=O)O)cn3n2)cc1	.	-4	65*	48	-4	>50
CCN(CC)CCNC(=O)c1sc2nc(-c3ccccc3)cn2c1C	.	-16	4	.	0	.
COc1cccc(C(=O)N(C)c2nnc(-c3ccncc3)s2)c1	.	.	.	35	.	.
Cc1ccc(/C=C/C2=Cc3c(sc(NC(=O)CSc4n[nH]c(N)n4)c3C#N)C(C)(C)C2)o1	.	34	69*	.	-3	>50
CCOc1ccccc1NC(=O)C1CCN(S(=O)(=O)c2ccc(OC)c(OC)c2)CC1	81	-8	15	.	4	.
CC(=O)Nc1cc(OC(C)=O)c2nonc2c1OC(C)=O	2.2*	100*	-17	.	18	.	Redox H2O2 0p5DTT=3.9*;Redox 1 DTT=14*
O=C(N/N=C1\CCCc2ccccc21)C(O)c1ccccc1 (stereo not drawn)	.	.	.	8	.	.
Cc1ccc(-c2csc(NC(=O)c3ccno3)n2)cc1	.	23	53*	20	.	>50
Cc1cccc(C)c1NC(=O)C(c1ccccc1)N1CCN(C(=O)c2ccco2)CC1 (stereo not drawn)	89	23	2	.	11	.
CCC(Sc1nnnn1-c1ccccc1)C(=O)Nc1nc2ccccc2s1 (stereo not drawn)	79	.	.	.	.	.
O=C(CSc1nnc(-c2cccs2)n1Cc1ccccc1)NCc1ccc2c(c1)OCO2	.	.	.	-6	.	.
Cc1ccc(C)n1-c1cccc(C(=O)O)c1	99	21	50*	.	8	>50
O=C(CCC(=O)c1ccc[nH]1)c1ccc(Cl)cc1	.	7	25	75*	0	.
O=C1Nc2ccccc2SC(c2ccccc2)C1O (stereo not drawn)	.	21	58*	.	-11	>50
COCCOC(=O)C1=C(C)N=C2SCCC(=O)N2C1c1ccc(OC(=O)c2ccco2)cc1 (stereo not drawn)	87	.	.	.	.	.
O=C(CN1CCOCC1)N1CCN(C(=O)CN2CCOCC2)CC1	91	-9	-6	45	-6	.
[O-]/[N+](=C\c1ccncc1)c1ccccc1	.	64*	64*	-16	-10	i	Redox H2O2 0p5DTT=>50;Redox 1 DTT=>50
COC(=O)C1=C(C)N(c2ccc(Cl)c(Cl)c2)C(=O)C1	79	7	-6	-2	64*	.
O=C(Nc1ccccc1)c1ccc2nc(-c3ccco3)c(-c3ccco3)nc2c1	63	45	59*	.	10	>50
[O-]/[N+](=C\c1ccc(OC(F)F)cc1)c1ccccc1	108	73*	65*	.	7	>50	Redox H2O2 0p5DTT=>50;Redox 1 DTT=>50
